This note sets out measurements from publication PMC12820563, “FoxP3 forms a head-to-head dimer in vivo and stabilizes its multimerization on adjacent microsatellites”.

In all, about 16,000 sequences were measured (“rpm ratio (pull-down/input)”: median about 0.94, highest 2% from about 1.7 on). This excerpt belongs to a sample that is enriched for the highest values.

This assay deals with T1, MBP-FoxP1dN (Mus musculus, UniProt P58462 326-579).
T1 sequence: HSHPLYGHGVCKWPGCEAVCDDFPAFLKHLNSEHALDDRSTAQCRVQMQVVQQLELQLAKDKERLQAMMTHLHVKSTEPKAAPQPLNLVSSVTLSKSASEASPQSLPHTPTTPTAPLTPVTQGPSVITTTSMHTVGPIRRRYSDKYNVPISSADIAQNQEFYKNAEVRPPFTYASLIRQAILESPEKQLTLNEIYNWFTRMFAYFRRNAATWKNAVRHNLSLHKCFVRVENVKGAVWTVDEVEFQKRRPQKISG
The assay is described as follows: PD-seq (MBP pull-down with sequencing); 20 mM Tris-HCl pH 7.5, 100 mM NaCl, 1.5 mM MgCl2, 0.4 uM protein, 0.1 uM dsDNA library, 30 min, room temperature, amylose pull-down; high values mean tight binding. The following applies: protein: recombinant; tags: His6-MBP; chain copies: 2; dsDNA, one strand shown. A digest of the protocol:
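Amylose resin was used to capture complexes formed during 30 min at room temperature in Tris pH 7.5 buffer with NaCl and MgCl2 between 0.4 µM His6-MBP-tagged mouse FoxP3 or FoxP1 fragment lacking the N-terminus, expressed in E. coli, and 0.1 µM Klenow-filled double-stranded degenerate DNA library. After three washes, the DNA was released with proteinase K, barcoded by PCR and sequenced on Illumina. Binding is pooled-replicate reads-per-million enrichment, pull-down over input.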
Turning to “GATGATTGTTCTCCCAGCTGATGAATTAGAAAGTTCGAGTAAACAAATTTTCCTAATCTTTCTGTTCAAGCGCCATCTAC”, the binding signal was 0.938 RPM ratio (pull-down/input).

On to “GATGATTGTTCTCCCAGCTGATGAATTTGTTTTGTCGAGTAAACAAATTTTCCTAATCTTTCTGTTCAAGCGCCATCTAC”, for which the binding signal is 2.33 RPM ratio (pull-down/input).

Take “GATGATTGTTCTCCCAGCTGATGAATTTGTGTATTCGAGTAAACAAATTTTCCTAATCTTTCTGTTCAAGCGCCATCTAC”: the binding signal is 1.98 RPM ratio (pull-down/input).

“GATGATTGTTCTCCCAGCTGATGAATTCTCCGGGTCGAGTAAACAAATTTTCCTAATCTTTCTGTTCAAGCGCCATCTAC”: the binding signal was 0.759 RPM ratio (pull-down/input).

On to “GATGATTGTTCTCCCAGCTGATGAATTTGTGTAATCGAGTAAACAAATTTTCCTAATCTTTCTGTTCAAGCGCCATCTAC”, for which the binding signal was 1.97 RPM ratio (pull-down/input).

As for “GATGATTGTTCTCCCAGCTGATGAATTACCAATCTCGAGTAAACAAATTTTCCTAATCTTTCTGTTCAAGCGCCATCTAC”, the binding signal was 0.961 RPM ratio (pull-down/input).

For “GATGATTGTTCTCCCAGCTGATGAATTTCCTACCTCGAGTAAACAAATTTTCCTAATCTTTCTGTTCAAGCGCCATCTAC”, the binding signal was 0.823 RPM ratio (pull-down/input).

As for “GATGATTGTTCTCCCAGCTGATGAATTACTTCGATCGAGTAAACAAATTTTCCTAATCTTTCTGTTCAAGCGCCATCTAC”, the binding signal is 1.01 RPM ratio (pull-down/input).

In the case of “GATGATTGTTCTCCCAGCTGATGAATTTAGTTTTTCGAGTAAACAAATTTTCCTAATCTTTCTGTTCAAGCGCCATCTAC”, the binding signal was 1.19 RPM ratio (pull-down/input).

Regarding “GATGATTGTTCTCCCAGCTGATGAATTTGTCTTCTCGAGTAAACAAATTTTCCTAATCTTTCTGTTCAAGCGCCATCTAC”, the binding signal was 1.16 RPM ratio (pull-down/input).

Consider “GATGATTGTTCTCCCAGCTGATGAATTAAATCAATCGAGTAAACAAATTTTCCTAATCTTTCTGTTCAAGCGCCATCTAC”, for which the binding signal was 1.01 RPM ratio (pull-down/input).

Consider “GATGATTGTTCTCCCAGCTGATGAATTCGGACTATCGAGTAAACAAATTTTCCTAATCTTTCTGTTCAAGCGCCATCTAC”, for which the binding signal was 0.87 RPM ratio (pull-down/input).

On to “GATGATTGTTCTCCCAGCTGATGAATTAAACTCTTCGAGTAAACAAATTTTCCTAATCTTTCTGTTCAAGCGCCATCTAC”, for which the binding signal is 0.825 RPM ratio (pull-down/input).

For “GATGATTGTTCTCCCAGCTGATGAATTTATTTGTTCGAGTAAACAAATTTTCCTAATCTTTCTGTTCAAGCGCCATCTAC”, the binding signal was 2.15 RPM ratio (pull-down/input).

As for “GATGATTGTTCTCCCAGCTGATGAATTTGTTTCTTCGAGTAAACAAATTTTCCTAATCTTTCTGTTCAAGCGCCATCTAC”, the binding signal is 1.7 RPM ratio (pull-down/input).

On to “GATGATTGTTCTCCCAGCTGATGAATTGTTTGCCTCGAGTAAACAAATTTTCCTAATCTTTCTGTTCAAGCGCCATCTAC”, for which the binding signal was 1.96 RPM ratio (pull-down/input).

Consider “GATGATTGTTCTCCCAGCTGATGAATTTCCCACTTCGAGTAAACAAATTTTCCTAATCTTTCTGTTCAAGCGCCATCTAC”, for which the binding signal is 0.889 RPM ratio (pull-down/input).

Regarding “GATGATTGTTCTCCCAGCTGATGAATTTTCACATTCGAGTAAACAAATTTTCCTAATCTTTCTGTTCAAGCGCCATCTAC”, the binding signal was 0.987 RPM ratio (pull-down/input).

Take “GATGATTGTTCTCCCAGCTGATGAATTTTAGTTTTCGAGTAAACAAATTTTCCTAATCTTTCTGTTCAAGCGCCATCTAC”: the binding signal was 1.4 RPM ratio (pull-down/input).

Consider “GATGATTGTTCTCCCAGCTGATGAATTCTCACAGTCGAGTAAACAAATTTTCCTAATCTTTCTGTTCAAGCGCCATCTAC”, for which the binding signal is 0.875 RPM ratio (pull-down/input).

As for “GATGATTGTTCTCCCAGCTGATGAATTATTGTGTTCGAGTAAACAAATTTTCCTAATCTTTCTGTTCAAGCGCCATCTAC”, the binding signal is 2.1 RPM ratio (pull-down/input).

Regarding “GATGATTGTTCTCCCAGCTGATGAATTTGTTTACTCGAGTAAACAAATTTTCCTAATCTTTCTGTTCAAGCGCCATCTAC”, the binding signal was 2.62 RPM ratio (pull-down/input).

With “GATGATTGTTCTCCCAGCTGATGAATTGCAAAGCTCGAGTAAACAAATTTTCCTAATCTTTCTGTTCAAGCGCCATCTAC”, the binding signal was 1.09 RPM ratio (pull-down/input).

Consider “GATGATTGTTCTCCCAGCTGATGAATTGAGATGCTCGAGTAAACAAATTTTCCTAATCTTTCTGTTCAAGCGCCATCTAC”, for which the binding signal was 1.07 RPM ratio (pull-down/input).

For the sequence “GATGATTGTTCTCCCAGCTGATGAATTGTGTTAATCGAGTAAACAAATTTTCCTAATCTTTCTGTTCAAGCGCCATCTAC”, the binding signal was 1.27 RPM ratio (pull-down/input).

Turning to “GATGATTGTTCTCCCAGCTGATGAATTGTCGTATTCGAGTAAACAAATTTTCCTAATCTTTCTGTTCAAGCGCCATCTAC”, the binding signal was 1.14 RPM ratio (pull-down/input).

As for “GATGATTGTTCTCCCAGCTGATGAATTTTTTGTGTCGAGTAAACAAATTTTCCTAATCTTTCTGTTCAAGCGCCATCTAC”, the binding signal is 1.12 RPM ratio (pull-down/input).

In the case of “GATGATTGTTCTCCCAGCTGATGAATTTGATCACTCGAGTAAACAAATTTTCCTAATCTTTCTGTTCAAGCGCCATCTAC”, the binding signal was 1.02 RPM ratio (pull-down/input).

Turning to “GATGATTGTTCTCCCAGCTGATGAATTAGACGGGTCGAGTAAACAAATTTTCCTAATCTTTCTGTTCAAGCGCCATCTAC”, the binding signal is 0.832 RPM ratio (pull-down/input).

“GATGATTGTTCTCCCAGCTGATGAATTACGTAAGTCGAGTAAACAAATTTTCCTAATCTTTCTGTTCAAGCGCCATCTAC”: the binding signal is 1.14 RPM ratio (pull-down/input).

Take “GATGATTGTTCTCCCAGCTGATGAATTTTAAATTTCGAGTAAACAAATTTTCCTAATCTTTCTGTTCAAGCGCCATCTAC”: the binding signal was 0.924 RPM ratio (pull-down/input).

Consider “GATGATTGTTCTCCCAGCTGATGAATTTTTAAGTTCGAGTAAACAAATTTTCCTAATCTTTCTGTTCAAGCGCCATCTAC”, for which the binding signal was 0.97 RPM ratio (pull-down/input).
